Source: PubChem BioAssay (EPA / NIEHS)
Records with an inconclusive call do not appear. Activity calls are given as the source filed them. The calls were made as follows, unless noted: active = hit-call score of the fitted dose curve at least 0.9, where 1 is the maximum; inactive = score below 0.9.

Key:
[1] = CCTE_Harrill_HTTr_Viability_MCF7: CCTE's 6-hour Cell Viability Assessment for the High-Throughput Transcriptomics (HTTr) Platform, in MCF-7 cells cultured in DMEM + 10% fetal bovine serum, Harrill Lab (AID 2284010)
Procedure, shortened: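 Eight-point concentration series, six-hour exposure. Propidium iodide exclusion imaged to assess membrane integrity as a cytotoxicity readout; bidirectional fitting was done with DMSO as negative control and activity baseline.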

[2] = CCTE_Harrill_HTTr_Apoptosis_MCF7: CCTE's 6-hour Apoptosis Assessment for the High-Throughput Transcriptomics (HTTr) Platform, in MCF-7 cells cultured in DMEM + 10% fetal bovine serum, Harrill Lab (AID 2284011)
Procedure, shortened: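 MCF-7 cells in DMEM + 10% fetal bovine serum were exposed to chemicals for 6 hours over an eight-point dilution series. Caspase-3/7 activation was imaged by high content imaging with CellEvent Caspase 3/7 Green; bidirectional fitting used DMSO as baseline.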

[3] = CCTE_Shafer_MEA_acute_spike_number: CCTE's Neural Acute Assay for Total Number of Spikes, Shafer Lab (AID 2284008)
Procedure, shortened: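 Primary rat cortical neurons on 16-electrode MEA wells; on DIV 13 or 15, 40-min baseline then 40-min recording with compound (0.03-40 uM) at 37 C. Spikes detected at 8x rms noise; percent change versus baseline, DMSO as negative control.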

[4] = CCTE_Shafer_MEA_acute_firing_rate_mean: CCTE's Neural Acute Assay for Mean Firing Rate, Shafer Lab (AID 2284009);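 also: analyzed for loss of signal so actives lower firing rate relative to DMSO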
Procedure, shortened: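 Rat cortical neuron cultures matured to DIV 13 or 15, equilibrated 20 min at 37 C, then recorded 40 min for baseline. Compound (0.03-40 uM) added and a further 40 min recorded; percent change in mean firing rate calculated per well.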

[5] = CCTE_Shafer_MEA_acute_burst_number: CCTE's Neural Acute Assay for Single-Electrode Bursts, Shafer Lab (AID 2284013)
Procedure, shortened: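 Percent change in single-electrode burst number per well, from 40-min recordings taken before and after adding compound (0.03-40 uM) to primary rat cortical neurons on MEA plates at DIV 13 or 15, 37 C.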

[6] = CCTE_Shafer_MEA_acute_burst_duration_mean: CCTE's Neural Acute Assay for Mean Burst Duration, Shafer Lab (AID 2284014);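 also: hits are decreases in mean burst duration relative to DMSO controls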
Procedure, shortened: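 Rat cortical cultures, DIV 13/15; 40 min baseline, then 40 min with compound (0.03-40 uM), 37 C. Spikes: 300-5000 Hz band-pass, 8x rms threshold. Read-out: % change in mean single-electrode burst duration, DMSO-referenced, loss direction.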

[7] = CCTE_Shafer_MEA_acute_per_burst_spike_number_mean: CCTE's Neural Acute Assay for Average Number of Spikes Per Burst, Shafer Lab (AID 2284015);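 also: hits are decreases in mean spikes per burst versus baseline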
Procedure, shortened: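 Rat primary cortical neurons on 48-well MEAs (DIV 13 or 15) were treated with 0.03-40 uM compound at 37 C. Mean spikes per burst over 40 min were recorded before and after exposure and expressed as percent change from baseline, relative to DMSO.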

[8] = CCTE_Shafer_MEA_acute_interburst_interval_mean: CCTE's Neural Acute Assay for Mean Interburst Interval, Shafer Lab (AID 2284016);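 also: percent change of mean interburst interval versus each well's own pre-dose baseline; curves fitted for decrease in interburst interval relative to DMSO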
Procedure, shortened: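 Rat primary cortical neurons on 48-well MEAs at DIV 13 or 15 were exposed acutely to 0.03-40 uM. Spikes detected at 8x rms noise, 37 C. Mean interburst interval from 40 min recordings expressed as percent change from 40 min pre-treatment baseline.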

[9] = CCTE_Harrill_HTTr_CellCount_MCF7: CCTE's Cell Proliferation Assessment for the High-Throughput Transcriptomics (HTTr) Platform, Harrill Lab (AID 2284012; active = hit-call score of the fitted dose curve at least 0.9, where 1 is the maximum;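 also: count of Hoechst-stained nuclei per well by high-content imaging in MCF-7 cells; cells exposed to compound for six hours; intended direction is loss of nuclei count meaning fewer cells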)
Procedure, shortened: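 For this full-screen endpoint, MCF-7 cultures received eight compound dilutions for six hours. Well nuclei counts from Hoechst imaging were analyzed relative to DMSO.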

Measured: AC50

Cc1occc(=O)c1O
inactive: [1] | [2]

O=C(O)c1[nH]n(-c2ccc(S(=O)(=O)O)cc2)c(=O)c1N=Nc1ccc(S(=O)(=O)O)cc1
inactive: [1] | [2]

O=[Si]=O
inactive: [1] | [2]

OCC(CO)n1cnc(-c2ccc(F)cc2)c1-c1ccnc(Oc2ccccc2)n1
not listed: [9]
inactive: all other assays above

Oc1ccc(O)cc1
active: [8] 20 µM
inactive: all other assays above

c1ccc2occc2c1
inactive: all assays above

O=C(O)CN(CC(=O)O)CC(=O)O
not listed: [9]
inactive: all other assays above

CCCCC(CC)COP(=O)(OCC(CC)CCCC)OCC(CC)CCCC (configuration not stated)
not listed: [9]
inactive: all other assays above

CCCCCCCC(=O)OC
inactive: [1] | [2]

CC1(C)C(=O)NC(=O)N1CO
inactive: [1] | [2]

CCCCCCC(CCCCCCCCCCC(=O)OCC(COC(C)=O)OC(C)=O)OC(C)=O (configuration not stated)
inactive: [1] | [2]

COc1ccc(C(=O)Nc2nc3ccccc3c(NCc3ccccc3)c2C#N)cc1
inactive: [1] | [2]

CCc1nc(N)nc(N)c1-c1ccc(Cl)cc1
inactive: [1] | [2] | [9]

CC(=O)CC(c1ccccc1)c1c(O)c2ccccc2oc1=O (configuration not stated)
inactive: [1] | [2] | [9]

OCC(O)CO
inactive: [1] | [2]

O=C(O)c1cccnc1
inactive: [1] | [2] | [9]

CCCCC(CC)COC(=O)CCCCCCCC(=O)OCC(CC)CCCC (configuration not stated)
inactive: [1] | [2]

CC(=O)OCC(COC(C)=O)OC(C)=O
inactive: [1] | [2]

CC(=O)S[C@H](C(=O)N[C@H]1Cc2ccccc2[C@H]2CCC[C@@H](C(=O)O)N2C1=O)C(C)C
inactive: [1] | [2] | [9]

CC(=O)OC1CC(C)OC(C)O1 (configuration not stated)
inactive: [1] | [2] | [9]

Cn1cnc2c1c(=O)[nH]c(=O)n2C
inactive: [1] | [2] | [9]

CCCC[C@H]1CN(CC2CCOCC2)C(=O)OC12CCN(C1(C)CCN(C(=O)c3c(C)ncnc3C)CC1)CC2
inactive: [1] | [2] | [9]

CC(C)c1cccc(C(C)C)c1NC(=O)NS(=O)(=O)c1cc(C(C)(C)O)co1
inactive: [1] | [2] | [9]

COC(=O)CCCC(=O)OC
inactive: [1] | [2]

CCCCOC(=O)CCCCC(=O)OCCCC
inactive: [1] | [2] | [9]

CC(=O)O
inactive: [1] | [2] | [9]

O=C(O)CC(O)(CC(=O)O)C(=O)O
inactive: [1] | [2]

C/C=C/C=C/C(=O)O
inactive: [1] | [2] | [9]

NC1CCCCC1
inactive: [1] | [2] | [9]

O=NO
inactive: [1] | [2] | [9]

O=C1c2c(O)cccc2Cc2cccc(O)c21
inactive: [1] | [2] | [9]

COC(=O)CCC(=O)OC
inactive: [1] | [2] | [9]

Cc1cn([C@H]2C=C[C@@H](CO)O2)c(=O)[nH]c1=O
inactive: [1] | [2] | [9]

CC(=O)[C@@]1(O)CC[C@H]2[C@@H]3CCC4=CC(=O)CC[C@]4(C)[C@H]3CC[C@@]21C
inactive: [1] | [2] | [9]

O=C1NC(=O)C(c2ccccc2)(c2ccccc2)N1
inactive: [1] | [2] | [9]

CN(C)CCCN(C)CCCN(C)C
inactive: [1] | [2] | [9]

CS(=O)(=O)c1ccc([C@@H](C[C@H]2CCC(=O)C2)C(=O)Nc2cnccn2)cc1Cl
inactive: [1] | [2] | [9]

C=CCc1ccc(OC)c(OC)c1
inactive: [1] | [2] | [9]

CC(C)(C)c1ccccc1
inactive: [1] | [2] | [9]
